Bioassay records from PubChem.
An excerpt weighted towards active compounds, which were near 7.4% of everything screened.
Rab9 prom act: qHTS Assay for Rab9 Promoter Activators; Huh7 Rab9 promoter-luciferase reporter, luminescence, 24 h; Potency, µM (doses to about 9.22 µM), for inactives: at the top dose activation, negative = inhibition, hits mostly activators; actives 2.8% (n = 320,000); AID 485297, 2010; further: % of control where 0% means no effect; nearly all actives have a fitted effect of over 60% in size
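Cells were plated at 1500 per well in reduced-serum medium with 10% FBS and left 2 h. Compound in DMSO was then added for 24 h at 37 °C. Reporter signal was read by luminescence after 10 min with luciferase detection reagent.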
ELG1 genotoxic: qHTS screen for small molecules that induce genotoxicity in human embryonic kidney (HEK293T) cells expressing luciferase-tagged ELG1; actives 1.3% (n = 330,000); AID 504466, 2011; Potency, µM (doses to about 46 µM), inactives show at the top dose activity change, positive = activation, most hits filed as activators; HEK293T ELG1-luciferase reporter, luminescence, 16 h; further: % of control where 0% means no effect; nearly all actives have a fitted effect of over 60% in size
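Quantitative HTS format in 1536-well plates. HEK293T ELG1-luciferase reporter cells receive test compound and are incubated 16 hr at 37 °C, 5% CO2; ONE-Glo added, 30 min room temperature, then luminescence read.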
KinaseGlo FLuc: Counterscreen for Luciferase (Kinase-Glo TM) Inhibition. Kinase-Glo luciferase, ATP luminescence, 8 min. Potency, µM (series often up to 38.3 µM), for the others: at the highest dose activity change, negative = inhibition, most hits filed as inhibitors. actives 0.28% (n = 200,000); further: on the % scale 0 is the no-effect control and ±100 the full control effect; nearly all actives have a fitted effect of over 60% in size
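Inhibition of Kinase-Glo luciferase light generation was assessed at 10 uM ATP in pH 7.2 imidazole buffer, with luminescence measured after eight minutes at ambient temperature.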
SMN2 splice up: qHTS Assay for Enhancers of SMN2 Splice Variant Expression; HEK293 SMN2-luciferase splicing reporter, luminescence, 30-36 h; Potency, µM (series often up to 46.1 µM), inactives show at the highest dose activity change, positive = activation, actives largely listed as activators; actives 2.8% (n = 210,000); AID 1458, 2008; further: % of control where 0% means no effect; nearly all actives have a fitted effect of over 55% in size
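HEK293 cells carry an SMN2 […]–luciferase reporter in which exon 7 inclusion puts luciferase in frame. Cells were plated 10-12 h before compound addition, then incubated 30-36 h at 37C. ONE-Glo luminescence was read; sodium butyrate at 4.5 mM final served as control.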
NPC1 promoter act: qHTS Assay for NPC1 Promoter Activators. AID 485313, 2010. Potency, µM (top dose mostly 9.22 µM), for the others: at the top dose activation, hits mostly activators. Huh7 NPC1 promoter luciferase reporter, 24 h. actives 2.4% (n = 320,000); further: % of control where 0% means no effect; nearly all actives have a fitted effect of over 60% in size
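NPC1 promoter–luciferase Huh7 cells; 24 h compound; luminescence.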
FLuc modulator: qHTS profiling assay for firefly luciferase inhibitor/activator using purifed enzyme and Km concentrations of substrates (counterscreen for miR-21 project). purified FLuc, Km substrates, luminescence inhibition. AID 588342, 2011. actives 6.9% (n = 360,000). Luciferin 4-monooxygenase (Photinus pyralis), P08659. Potency, µM (top dose mostly 57.5 µM), for the others: top-dose activity change, negative = inhibition, actives largely listed as inhibitors;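 further: plate controls were vehicle for no effect and reference inhibitor for full effect; nearly all actives have a fitted effect of over 55% in size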
Target sequence (P08659 whole entry, looked up): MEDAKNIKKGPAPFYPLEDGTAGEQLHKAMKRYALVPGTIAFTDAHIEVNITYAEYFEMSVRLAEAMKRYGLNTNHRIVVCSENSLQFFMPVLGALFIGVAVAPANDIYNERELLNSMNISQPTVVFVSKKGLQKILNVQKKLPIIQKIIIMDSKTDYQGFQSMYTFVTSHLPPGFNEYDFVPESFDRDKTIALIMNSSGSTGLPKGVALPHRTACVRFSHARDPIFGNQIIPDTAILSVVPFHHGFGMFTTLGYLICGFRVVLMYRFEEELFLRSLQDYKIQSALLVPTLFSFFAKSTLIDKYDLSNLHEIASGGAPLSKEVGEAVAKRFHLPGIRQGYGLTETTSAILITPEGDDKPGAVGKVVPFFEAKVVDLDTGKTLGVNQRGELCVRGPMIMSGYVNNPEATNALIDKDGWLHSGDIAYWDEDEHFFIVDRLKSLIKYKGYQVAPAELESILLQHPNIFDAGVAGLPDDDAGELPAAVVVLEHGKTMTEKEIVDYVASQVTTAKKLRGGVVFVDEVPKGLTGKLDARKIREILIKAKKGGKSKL
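Purified P. pyralis luciferase (10nM final) with 10uM D-luciferin and 10uM ATP (Km levels) in 50mM Tris acetate pH 7.5, 10mM Mg acetate, 0.01% Tween-20, 0.05% BSA; qHTS 6-point titration, ~60 µM downward; luminescence read.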
Numbers without * were called inactive; ? = inconclusive; nt = no result given; ! = a repeat was not active; [ ] = another dose, or the depositor's remark. The call rests on the fitted dose curve; in most records, active means well fitted curve in the direction sought with a large enough effect; inconclusive means small, poorly fitted or top-dose-only effect, or another doubt; inactive means no such curve, though single readings can be large; an effect the other way counts as inactive or inconclusive. Potency means the concentration at half of the fitted maximal effect.

SMILES	Rab9 prom act	ELG1 genotoxic	KinaseGlo FLuc	SMN2 splice up	NPC1 promoter act	FLuc modulator
N#CC(C#N)=c1ccc2c(c1)N1C3=C(CCCC3)CC3CCCCC31N=2 (stereo unspecified)	1%	-8%	?	-108%	-5%	12µM*
NCC[C@H](O)C(=O)N[C@H]1C[C@@H](N)[C@@H](O[C@H]2O[C@@H](CN)[C@@H](O)[C@@H](O)[C@@H]2O)[C@@H](O)[C@@H]1O[C@H]1O[C@@H](CO)[C@@H](O)[C@@H](N)[C@@H]1O	nt	nt	1%[17.1 µM]	-1%[20.6 µM]	nt	nt
CN(C)c1ccc(CNC(=O)c2ccc(NC(=O)N3CCCCc4ccccc43)cc2)cc1	nt	nt	nt	nt	nt	-5%
O=C(N/N=C\c1ccc(Sc2ccccn2)o1)c1cccc(F)c1	-9%	1%	-3%	?	2%	-17%
CSc1ncccc1C(=O)Nc1nc2ccc(S(C)(=O)=O)cc2s1	28%	4%	-4%	9%	13%	21µM*
O=C(CCCn1c(=O)c2cccn2c2ccccc21)NCCc1ccc(Cl)cc1	nt	nt	nt	nt	nt	3.8µM*
O=C(Nc1cc(Cl)ccc1Cl)C1(c2cccs2)CCOCC1	nt	nt	nt	nt	nt	7%
O=C(Nc1ccc(-c2cn3c(n2)SCC3)cc1)c1ccc2c(c1)OCO2	?	6%	-24%	4%	22%	?
COc1ccccc1NS(=O)(=O)c1cccc(NC(=O)Nc2ccccc2)c1	0%	-5%	1%	-29%	-2%	?
Cc1[nH]c2ccc(C(=O)OCC(=O)Nc3cccc(S(N)(=O)=O)c3)cc2c1C	18%	4%	nt	nt	-2%	17µM*
CN(C)c1ccc(NC(=O)c2ccc(N3CCOCC3)nc2)cc1	16%	22%	nt	nt	22%	15µM*
O=c1nc2sc3ccccc3n2c(=O)n1-c1cccc(Cl)c1	?	4.6µM*	-1%	nt	13%	-4%
CS(=O)(=O)Nc1ccc(-c2cn3cccnc3n2)cc1	6%[1.84 µM]	9%	nt	nt	0%	?
COc1ccc(NC(=O)CSc2nc3c([nH]c4ccccc43)c(=O)n2-c2ccccc2)c(OC)c1	nt	nt	nt	nt	nt	1%
Oc1ccc(COc2cccc3ccccc23)c2cccnc12	-9%	nt	nt	nt	0%	-7%
Cc1ccccc1-c1nc(CN2CCC(C(=O)NC(C)C)CC2)c(C)o1	nt	nt	nt	-8%	nt	-1%
CCOc1ccc(-c2cc(C(=O)N3CCCC3)c3ccccc3n2)cc1	1.4µM*	?	nt	nt	3.5µM*	0.48µM*
Cc1ccc(NC(=O)c2cc(-c3cccs3)on2)cc1	-1%	11µM*	-7%	27%	-2%	2.4µM*
COc1ccc(N(C)C(=O)c2cn(C3CCCCC3)c(=O)c3c2c2ccccc2n3C)cc1	nt	nt	nt	-20%	nt	-1%
COCCCN=Cc1c(C)[nH]n(-c2ccc(Br)c(C)c2)c1=O	0.5µM*	?	-5%	2.8µM*	1.4µM*	1.3µM*
COc1cccc(C(=O)COc2ccc(NC(=O)c3ccccc3)cc2)c1	-1%	-1%	nt	nt	1%	3.4µM*
Cc1cccc(NC(=S)NNC(=O)c2csc3c2CCC(C)C3)c1 (stereo unspecified)	?	25%	-3%	19%	16%	12µM*
CN(CC(=O)Nc1ccc(N2CCOCC2)cc1)C(=O)c1cc(S(=O)(=O)N(C)C)ccc1Cl	0%	13%	nt	nt	-2%	15µM*
Cc1cccc(-c2cc3nc(C)c(C)c(NCCCn4ccnc4)n3n2)c1	1%	-10%	nt	nt	3%	15µM*
Cc1cccc(-c2nc3cc(NC(=O)c4ccc(OCC(C)C)cc4)ccc3o2)c1	nt	nt	nt	6%	nt	-5%
SMILES	Rab9 prom act	ELG1 genotoxic	KinaseGlo FLuc	SMN2 splice up	NPC1 promoter act	FLuc modulator
Cc1nc2ccccc2nc(=O)c1NNc1ccccc1	?	9.2µM*!	-1%	11µM*	?	?
COc1cccc2cc(C(=O)Oc3ccccc3)c(=O)oc12	-2%	2%	nt	nt	-3%	12µM*
Cc1ccc(-n2c(=O)c3sccc3n(Cc3cc(=O)n4cc(Cl)ccc4n3)c2=O)cc1F	-2%	2%	-4%	35µM*	-1%	1%
CCOc1cccc(-c2cc(C(=O)N3N=C(C)CC3(O)C(F)F)c3ccccc3n2)c1 (stereo unspecified)	-5%	-2%	0%	3%	-10%	24µM*
CCC(=O)Nc1cccc(-c2nc3ccc(C)cc3o2)c1	4.5µM*	?	nt	nt	2.8µM*	2.4µM*
CC#CCN1c2ccccc2[C@]23C[C@@H](C(=O)OC)N(S(=O)(=O)CCCC)C2=NC(C(=O)OC)=C(C(=O)OC)[C@H]13	nt	nt	2%[7.66 µM]	-8%[9.22 µM]	nt	nt
Cc1cc(C)cc(NC(=O)COC(=O)c2n[nH]c3ccccc23)c1	?	4%	-4%	26%	?	?
c1ccc(-n2cnnc2SCc2cn3ccsc3n2)cc1	-7%	1%	-1%	-5%	-8%	3%
CCOc1cccc(C(=O)Nc2cccc(-c3nnc(-c4ccc(C)cc4)o3)c2)c1	-27%	9%	0%	-19%	-12%	0%
COc1ccc(CN(Cc2ccco2)c2cnc(S(C)(=O)=O)nc2C(=O)Nc2ccc(F)cc2)cc1	nt	nt	nt	nt	nt	1%
CCCCC/C=C\C\C=C/C=C/C=C/[C@@H](SC[C@H](N)C(=O)O)[C@@H](O)CCCC(=O)O	nt	nt	nt	-4%	nt	nt
Cc1ccccc1C(=O)Oc1ccc(-c2csnn2)cc1	-1%	?	nt	nt	0%	12µM*
Cc1ccc(-c2cc(C(=O)NCc3cnn(C)c3C)c3ccccc3n2)cc1C	nt	nt	nt	?	nt	2.1µM*
Nc1nnc(-c2ccc(Cl)c(Cl)c2)s1	14%	1%	3%	3%	2%	?
CCCOc1ccc(C(=O)Nc2ccc3c(c2)OCO3)cc1	2.8µM*	2.3µM*	nt	nt	1µM*	2.1µM*
O=C(Nc1nnc(-c2ccccc2)s1)c1ccccc1O	2.5µM*	2%	nt	nt	1.8µM*	4.3µM*
